Source: PubChem (National Center for Advancing Translational Sciences (NCATS))
Only some compounds are listed: those with a hit (about 8.9% of all), similar ones and a draw of the others.
ALOX12 inhib: qHTS Assay for Inhibitors of 12-hLO (12-human lipoxygenase); purified 12-hLO, xylenol orange hydroperoxide absorbance; Potency, µM (doses to about 57.1 µM), usual class: inhibitors; hit rate 0.12% among 150,000; AID 1452, 2008; further: nearly all actives have a fitted effect of over 55% in size
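Purified human 12hLO (150 nM), preincubated 15 min with compound, then 40 uM arachidonic acid for 30 min, room temperature, Hepes pH 7.0 with 0.01% Triton X-100. Hydroperoxide detected by ferrous iron/xylenol orange; 573/405 nm absorbance ratio gives reaction progress.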
HPGD block: qHTS Assay for Inhibitors of HPGD (15-Hydroxyprostaglandin Dehydrogenase) | 15-hydroxyprostaglandin dehydrogenase [NAD(+)] (Homo sapiens), P15428 | purified HPGD, NADH fluorescence kinetic, PGE2 substrate | Potency, µM, most hits filed as inhibitors | hit rate 4.3% among 150,000; active means well fitted inhibition curve with a large enough effect, not every such curve was filed as active; inconclusive means small, poorly fitted or top-dose-only effect, or another doubt; inactive means no such curve, though single readings can be large or run the other way
Target sequence (P15428 whole entry, looked up): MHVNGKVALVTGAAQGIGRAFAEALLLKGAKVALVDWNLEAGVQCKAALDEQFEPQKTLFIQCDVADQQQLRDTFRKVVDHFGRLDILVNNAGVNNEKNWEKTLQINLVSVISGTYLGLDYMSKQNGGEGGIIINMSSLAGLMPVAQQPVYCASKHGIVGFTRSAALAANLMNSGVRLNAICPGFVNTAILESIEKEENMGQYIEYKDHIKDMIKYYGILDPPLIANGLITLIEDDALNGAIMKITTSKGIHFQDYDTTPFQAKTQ
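NADH formation kinetics: reaction with 30 uM PGE2 and 1 mM NAD+ (final), 20 nM enzyme, Tris-HCl pH 8 with Tween 20, after 15 min compound preincubation at room temperature. Fluorescence change, last versus first of five reads.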
ALDH1A1 block: qHTS Assay for Inhibitors of Aldehyde Dehydrogenase 1 (ALDH1A1). Potency, µM (doses to about 75.3 µM), hits mostly inhibitors. Aldehyde dehydrogenase 1A1 (Homo sapiens), P00352. hit rate 7.3% among 220,000. Purified ALDH1A1, NADH fluorescence, propionaldehyde substrate. AID 1030, 2008; active means well fitted inhibition curve with a large enough effect, not every such curve was filed as active; inconclusive means small, poorly fitted or top-dose-only effect, or another doubt; inactive means no such curve, though single readings can be large or run the other way
IMPase Li cell: qHTS Assay for Identifying the Cell-Membrane Permeable IMPase Inhibitors: Potentiation with Lithium; CHO-M1 cells, IP1 TR-FRET (IP-One), carbachol + lithium; Potency, µM (highest dose often 59.4 µM), most hits filed as inhibitors; hit rate 0.35% among 210,000;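 further: IP1 builds up when IMPase is blocked and the TR-FRET signal falls; nearly all actives have a fitted effect of over 50% in size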
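CHO cells stably expressing M1 receptor (2000/well, cultured 16–30 h) treated 30 min at 37C with compound plus low lithium. Cytosolic IP1 by TR-FRET (665/620 ratio and 620 channel) after 10 min lysis; AC50 by Hill fit.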
IMPase inh: qHTS Assay for Identifying the Cell-Membrane Permeable IMPase Inhibitors | 120,000 tested, under 10 active | Inositol monophosphatase 1 (Rattus norvegicus), P97697 | inhibition (IP1 accumulation), % at 46.1 µM | CHO-M1 cells, IP1 accumulation, HTRF TR-FRET ratio; active means well fitted curve in the direction sought with a large enough effect in the signal ratio, not every such curve was filed as active; inconclusive means small, poorly fitted or top-dose-only effect, or a change in a side signal; inactive means no such curve, though single readings can be large or run the other way; the % refers to the signal ratio;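 further: cells stimulated with carbachol in lithium chloride buffer; higher means more IMPase inhibition seen as more IP1 and lower FRET ratio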
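Cellular IMPase inhibition is scored as a rise in cytosolic IP1, detected by competitive TR-FRET between d2-labelled IP1 and a europium anti-IP1 antibody. M1-expressing CHO cells were stimulated with carbachol for 30 min at 37C, with lithium (50 mM LiCl) present in the buffer.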
NPSR antagonist: qHTS Assay for Antagonists of the Neuropeptide S Receptor: cAMP Signal Transduction. Q6W5P4. CHO-NPSR cells, cAMP TR-FRET, antagonist mode. Potency, µM (titrated, usually from 38.3 µM), most hits filed as inhibitors. hit rate 1% among 220,000. AID 1461, 2008; further: nearly all actives have a fitted effect of over 50% in size
Target sequence (Q6W5P4 whole entry, looked up): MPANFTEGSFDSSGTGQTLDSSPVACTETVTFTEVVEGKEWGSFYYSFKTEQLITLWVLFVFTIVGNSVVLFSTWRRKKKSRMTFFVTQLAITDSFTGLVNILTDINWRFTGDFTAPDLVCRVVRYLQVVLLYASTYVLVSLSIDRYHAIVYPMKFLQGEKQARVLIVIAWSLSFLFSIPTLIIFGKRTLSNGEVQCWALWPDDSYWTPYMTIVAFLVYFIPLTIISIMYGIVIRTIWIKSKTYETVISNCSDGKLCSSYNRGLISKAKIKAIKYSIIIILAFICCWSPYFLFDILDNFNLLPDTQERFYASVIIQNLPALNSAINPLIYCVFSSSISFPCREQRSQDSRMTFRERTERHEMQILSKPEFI
A number is an active result; [ ] = dose if it differs, or a comment. Unless noted, the call rests on the fitted dose curve; in most records, active means well fitted curve in the direction sought with a large enough effect; inconclusive means small, poorly fitted or top-dose-only effect, or another doubt; inactive means no such curve, though single readings can be large; an effect the other way counts as inactive or inconclusive.

Screening COc1ccc(CCNC(=O)Cc2ccc3c(c2)OCO3)cc1OC returned ALOX12 inhib inactive, HPGD block inactive, ALDH1A1 block inactive, IMPase Li cell inactive and NPSR antagonist inactive.
CCCOc1ccc(-c2cc(C(=O)NCC3CCCO3)c3ccccc3n2)cc1 (stereo not drawn) was read as ALDH1A1 block inconclusive, IMPase Li cell inactive and NPSR antagonist inactive.
For Cc1ccc2[nH]c(O)c(N=O)c2c1 the results were ALDH1A1 block 32µM and NPSR antagonist inactive.
`O=C(O)Cc1sc(NCc2ccco2)nc1-c1ccccc1` gave ALDH1A1 block 3.55µM and NPSR antagonist inactive.
`C/C=C(/C)C(=O)Nc1cccc(C2=NOC3(C2)C[C@@H](C(N)=O)N(C(=O)[C@H]2CCC(=O)N2)C3)c1` (stereo partly drawn) gave NPSR antagonist inactive.
COc1ccc(N2C(=O)CC(N3CCN(c4ccc(S(C)(=O)=O)cc4)CC3)C2=O)cc1 (stereo not drawn) was read as ALOX12 inhib inactive, HPGD block inactive, ALDH1A1 block 22.4µM, IMPase Li cell inactive, IMPase inh inactive and NPSR antagonist inactive.
COc1ccccc1NC(CC(=O)c1ccccc1)C(=O)OCC(=O)c1ccc(C)cc1 (stereo not drawn) was read as ALOX12 inhib inactive, HPGD block inactive, ALDH1A1 block 10µM, IMPase Li cell inactive, IMPase inh inactive and NPSR antagonist inactive.
Screening Cc1cc(=O)[nH]c(SC/C=C/c2ccccc2)n1 returned ALOX12 inhib inactive, HPGD block inactive, ALDH1A1 block inactive, IMPase Li cell inactive, IMPase inh inactive and NPSR antagonist inactive.
For N#Cc1ccc(Oc2ccc(-c3nc4ccccc4nc3-c3ccccc3)cc2)cc1C#N the results were ALOX12 inhib inactive, HPGD block inconclusive, ALDH1A1 block inconclusive, IMPase Li cell inactive, IMPase inh inactive and NPSR antagonist inactive.
`CCCc1noc2c1/C(=N\O)CC(CC(C)SCC)C2` (stereo not drawn) gave ALOX12 inhib inactive, HPGD block 8.9µM, ALDH1A1 block inconclusive, IMPase Li cell inactive, IMPase inh inactive and NPSR antagonist inactive.
For COc1ccc(NC(=O)CCN2C(=O)[C@@H]3[C@H](C2=O)[C@H]2C=C[C@@H]3C2)cc1 the results were NPSR antagonist inactive.
For O=c1[nH]c(Cc2ccc(F)cc2)nc2scc(-c3ccc(F)cc3)c12 the results were ALOX12 inhib inactive, HPGD block 22µM, ALDH1A1 block 32µM, IMPase Li cell inactive and NPSR antagonist inactive.
Cc1ccccc1NC(=O)c1csc2c1CCCC2 was read as ALOX12 inhib inactive, HPGD block 16µM, ALDH1A1 block inconclusive, IMPase Li cell inactive, IMPase inh inactive and NPSR antagonist inactive.
Screening NC(=O)C1CCN(C2CC(=O)N(c3cccc(F)c3)C2=O)CC1 (stereo not drawn) returned ALOX12 inhib inactive, HPGD block inactive, ALDH1A1 block 22µM, IMPase Li cell inactive, IMPase inh inactive and NPSR antagonist inactive.
N#CC(C(=O)c1ccccc1)=C1SCCS1 was read as ALDH1A1 block 14µM and NPSR antagonist inactive.
Screening O=C(CC1SC(=Nc2ccccc2)N(Cc2ccccn2)C1=O)Nc1ccc(Br)cc1 (stereo not drawn) returned ALOX12 inhib inconclusive, HPGD block inconclusive, ALDH1A1 block 7.1µM, IMPase Li cell inactive and NPSR antagonist inactive.
O=C(CN1C(=O)NC2(CCCCCCC2)C1=O)N1CCN(C(=O)c2ccco2)CC1 was read as ALOX12 inhib inactive, HPGD block inactive, ALDH1A1 block 11µM, IMPase Li cell inactive, IMPase inh inactive and NPSR antagonist inactive.
Screening CCOC(=O)Nc1nc(-c2ccccc2)c(C)s1 returned ALOX12 inhib inactive[11.4 µM], HPGD block inactive, ALDH1A1 block inconclusive and IMPase Li cell inactive.
`S=c1[nH]nc(-c2ccc(Cl)cc2)n1/N=C/C=C/c1ccco1` gave NPSR antagonist inactive.
For Cc1noc2ncc(C(=O)c3cc(F)ccc3O)cc12 the results were ALOX12 inhib inactive, HPGD block inactive, ALDH1A1 block inactive, IMPase Li cell inactive, IMPase inh inactive and NPSR antagonist inactive.
CC1CCCCC12NC(=O)N(CC(=O)Nc1ccc(S(=O)(=O)N3CCOCC3)cc1)C2=O (stereo not drawn) was read as ALOX12 inhib inactive, HPGD block inactive, ALDH1A1 block inactive, IMPase Li cell inactive, IMPase inh inactive and NPSR antagonist inactive.
Cc1ccccc1N=C1SC(CC(=O)Nc2ccc3ccccc3c2)C(=O)N1Cc1ccccn1 (stereo not drawn) was read as ALOX12 inhib inactive, HPGD block inactive, ALDH1A1 block inactive, IMPase Li cell inactive and NPSR antagonist inactive.
`CCCc1cc(C(N)=O)c(NC(=O)c2ccoc2C)s1` gave ALOX12 inhib inactive, HPGD block inconclusive, ALDH1A1 block 18µM, IMPase Li cell inactive, IMPase inh inactive and NPSR antagonist inactive.
For COc1cc(O)oc1C=Nc1ccccc1 the results were ALOX12 inhib inactive, HPGD block inactive, ALDH1A1 block 20µM, IMPase Li cell inactive, IMPase inh inactive and NPSR antagonist inactive.
O=C(NC(=S)Nc1ccccc1N1CCOCC1)c1sc2ccccc2c1Cl was read as ALOX12 inhib inactive, HPGD block inactive, ALDH1A1 block inconclusive, IMPase Li cell inactive and NPSR antagonist inactive.
For CC1CC2(CC(C)(C(=O)CSc3n[nH]c(-c4ccccc4Cl)n3)OC2=O)C(=O)O1 (stereo not drawn) the results were ALOX12 inhib inactive, HPGD block inconclusive, ALDH1A1 block 18µM, IMPase Li cell inactive, IMPase inh inactive and NPSR antagonist inactive.
For O=C(CSc1ccc(-c2cccs2)nn1)N1CCCCCC1 the results were ALOX12 inhib inactive, HPGD block 11µM, ALDH1A1 block inactive, IMPase Li cell inactive, IMPase inh inactive and NPSR antagonist inactive.
COC(=O)c1ccsc1NC(=O)CSc1nnnn1Cc1ccccc1 was read as ALOX12 inhib inactive, HPGD block inactive, ALDH1A1 block inactive, IMPase Li cell inactive, IMPase inh inactive and NPSR antagonist inactive.
Screening CSc1ccccc1NS(=O)(=O)c1ccccc1 returned ALOX12 inhib inactive, HPGD block inactive, ALDH1A1 block 8.91µM, IMPase Li cell inactive, IMPase inh inactive and NPSR antagonist inactive.
